Measurements from PubChem BioAssay (NCATS).
Results filed as inconclusive are left out. The source made the active and inactive calls. Unless noted, calls come from the whole dose curve; as a rule, active = well fitted cell-killing curve with a large enough effect; inconclusive = small, poorly fitted or top-dose-only effect; inactive = flat fitted curve, though single readings scatter.

Tests used:
[1] = Cell Viability - LYMP2-017 (AID 972); note: series mostly up to about 92 µM; nearly all actives have a fitted effect of over 55% in size
Procedure, shortened: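 Human lymphoblastoid cells (2500/well) were seeded in complete medium, held 5 hr at 37 C, then exposed to compounds for 24 hr at 37 C. Intracellular ATP was read by CellTiter-Glo luminescence after 30 min at room temperature, with AC50 values from Hill-equation fits.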

[2] = Cell Viability - LYMP2-019 (AID 973); note: nearly all actives have a fitted effect of over 55% in size
Procedure, shortened: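 Human lymphoblastoid cells were seeded at 2500 cells/well, preincubated 5 hr at 37 C, then exposed to compounds for 24 hr at 37 C in complete medium. Intracellular ATP was measured by CellTiter-Glo luminescence; AC50 from Hill fits.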

[3] = Cell Viability - LYMP2-021 (AID 974);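 note: compound exposure lasts 24 hours at 37 °C; nearly all actives have a fitted effect of over 55% in size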
Procedure, shortened: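 Human lymphoblastoid cells (2500/well) were preincubated 5 hr at 37 C, then exposed to compounds for 24 hr at 37 C in complete medium. Intracellular ATP was read by CellTiter-Glo luminescence; AC50 came from Hill-equation fits of concentration-response data.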

[4] = Cell Viability - LYMP2-023 (AID 975);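 note: cellular ATP measured by luciferase luminescence as viability proxy; series mostly up to about 92 µM; nearly all actives have a fitted effect of over 55% in size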
Procedure, shortened: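 Human lymphoblastoid cells (2500/well) were preincubated 5 hr at 37 C, then exposed to compounds for 24 hr at 37 C in complete medium. Cellular ATP was read by CellTiter-Glo luminescence, and AC50 came from Hill-equation fits.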

[5] = Cell Viability - LYMP2-025 (AID 976); note: series mostly up to about 92 µM
Procedure, shortened: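 Human lymphoblastoid LYMP2-025 cells (2500/well) were pre-incubated 5 hr at 37 C, then treated with compounds for 24 hr at 37 C in complete medium. Viability was read as intracellular ATP by CellTiter-Glo luminescence; AC50 from Hill fits.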

[6] = Cell Viability - LYMP2-002 (AID 977);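 note: series mostly up to about 92 µM; compound exposure lasted 24 h at 37 °C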
Procedure, shortened: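 Human lymphoblastoid LYMP2-002 cells, 2500 per well, exposed to compounds for 24 h at 37 C in complete medium; viability read as intracellular ATP by CellTiter-Glo luminescence, AC50 from Hill fits.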

[7] = Cell Viability - LYMP2-006 (AID 978); note: series mostly up to about 92 µM; nearly all actives have a fitted effect of over 60% in size
Procedure, shortened: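 Cells are seeded at 2500 per well and rested 5 hr at 37 C. Compounds are added across a concentration series for 24 hr at 37 C, after which ATP is quantified by luciferase luminescence.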

[8] = Cell Viability - LYMP2-007 (AID 979);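 note: cells exposed to compound for 24 h before reading; nearly all actives have a fitted effect of over 60% in size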
Procedure, shortened: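 Human lymphoblastoid cells (2500/well) were plated in complete medium, incubated 5 hr at 37 C, then exposed to compounds for 24 hr at 37 C. Intracellular ATP was read by CellTiter-Glo luminescence after 30 min at room temperature; AC50 from Hill fits.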

[9] = Cell Viability - LYMP2-008 (AID 980); note: nearly all actives have a fitted effect of over 60% in size
Procedure, shortened: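 Human lymphoblastoid cells (2500/well) were plated, held 5 hr at 37 C, then exposed to compounds for 24 hr at 37 C in complete medium. Intracellular ATP was read by CellTiter-Glo luminescence; AC50 from Hill-fitted concentration-response.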

[10] = Cell Viability - LYMP2-014 (AID 983); note: series mostly up to about 92 µM; nearly all actives have a fitted effect of over 50% in size
Procedure, shortened: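 Human lymphoblastoid cells (2500/well) were pre-incubated 5 hr at 37 C, then exposed to compounds in complete medium for 24 hr at 37 C. Intracellular ATP was read by CellTiter-Glo luminescence after 30 min at room temperature; AC50 from Hill fits.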

[11] = Cell Viability - LYMP2-016 (AID 984); note: nearly all actives have a fitted effect of over 55% in size
Procedure, shortened: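 Cells were seeded at 2500 per well and rested 5 hr before a 24 hr compound exposure at 37 C. Viability was then gauged as cellular ATP by luciferase luminescence, with AC50 values fitted to the Hill equation.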

[12] = Cell Viability - LYMP2-018 (AID 985); note: nearly all actives have a fitted effect of over 50% in size
Procedure, shortened: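 Human lymphoblastoid cells (2500/well) were pre-incubated 5 hr at 37 C, then exposed to compounds for 24 hr at 37 C in complete medium. Viability was read as intracellular ATP by CellTiter-Glo luminescence; AC50 values came from Hill-equation fits.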

[13] = Cell Viability - LYMP2-020 (AID 986)
Procedure, shortened: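 Human lymphoblastoid cells, 2500/well, were pre-incubated 5 hr at 37 C, then exposed to compounds for 24 hr at 37 C in complete medium. Intracellular ATP was read by CellTiter-Glo luminescence, and AC50 was derived by Hill fitting of concentration-response data.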

[14] = Cell Viability - LYMP2-024 (AID 988); note: nearly all actives have a fitted effect of over 60% in size
Procedure, shortened: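 Human lymphoblastoid cells (2500/well) in complete medium were preincubated 5 hr at 37 C, then exposed to compounds for 24 hr at 37 C. Intracellular ATP was read by CellTiter-Glo luminescence; AC50 from Hill-equation fits of concentration-response data.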

[15] = Cell Viability - LYMP2-026 (AID 989); note: nearly all actives have a fitted effect of over 50% in size
Procedure, shortened: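 Human lymphoblastoid cells (2500/well) in complete medium were preincubated 5 hr at 37 C, then exposed to compounds for 24 hr at 37 C. Cellular ATP was read by CellTiter-Glo luminescence; AC50 from Hill-equation fits of concentration-response data.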

[16] = Cell Viability - LYMP1-002 - Assay at 24 hr (AID 993)
Procedure, shortened: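 Human lymphoblastoid LYMP1-002 cells, 2500/well in complete medium, were treated with compounds for 24 h at 37 C; intracellular ATP was read by CellTiter-Glo luminescence. AC50 values came from Hill-equation fits of qHTS concentration-response data.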

[17] = Cell Viability - LYMP1-002 - Assay at 40 hr (AID 994); note: nearly all actives have a fitted effect of over 60% in size
Procedure, shortened: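 Human lymphoblastoid cells, 2500/well in complete medium, were preincubated 5 hr at 37 C, then exposed to compounds for 40 hr at 37 C. Intracellular ATP was read by CellTiter-Glo luminescence after 30 min at room temperature; AC50 from Hill-equation fits.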

[18] = qHTS Assay for Identification of Small Molecule Inducers of Hypoxia Response (AID 2120; active = well fitted curve in the direction sought with a large enough effect in the signal ratio, with a control signal flat, not every such curve was filed as active; the % refers to the signal ratio)
Procedure, shortened: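 HRE-beta-lactamase reporter in CellSensor HRE-bla ME-180 cells, 2500 cells/well in Opti-MEM with 0.5% dialyzed FBS; compounds tested as titration series, 17 h at 37 degrees C. CCF4 substrate 2.5 h at room temperature; AC50 from 460/530 nm ratio.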

[19] = target: Estrogen receptor (Homo sapiens) (UniProt P03372); test: qHTS assay for small molecule antagonists of estrogen receptor alpha signaling (AID 588513; active = well fitted curve in the direction sought with a large enough effect in the signal ratio, with a control signal flat, not every such curve was filed as active; the % refers to the signal ratio)
Procedure, shortened: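 Fluorescence from CCF4 substrate after 2 h at room temperature gave reporter activity; cells had been exposed to compound and 0.5nM 17-beta-estradiol for 18 h at 37 C. Hill-equation fitting yielded IC50 and maximal response.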

[20] = target: Estrogen receptor (Homo sapiens) (UniProt P03372); test: qHTS assay for small molecule agonists of estrogen receptor alpha signaling (AID 588514; calls by dose curve; note: nearly all actives have a fitted effect of over 70% in size)
Procedure, shortened: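 ER-alpha-UAS-bla GripTite HEK 293 cells in medium with 2% charcoal/dextran-treated FBS were treated with compound titrations at 37 C for 18 hrs; beta-lactamase reporter read by CCF4 fluorescence after 2 hrs at RT.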

[21] = target: Peroxisome proliferator-activated receptor gamma (Homo sapiens) (UniProt P37231); test: qHTS assay for small molecule agonists of peroxisome proliferator-activated receptor gamma signaling (AID 588536; active = well fitted curve in the direction sought with a large enough effect in the signal ratio, with a control signal flat, not every such curve was filed as active; the % refers to the signal ratio)
Procedure, shortened: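 PPAR-gamma-UAS-bla HEK293 cells in medium with 1% charcoal/dextran-treated FBS were exposed to compounds for 16 h at 37 C. Beta-lactamase activity was read with CCF4 substrate (405 nm excitation, 460/530 nm emission).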

Measured: Potency

Sequence of Estrogen receptor (Homo sapiens) (P03372 whole entry, looked up): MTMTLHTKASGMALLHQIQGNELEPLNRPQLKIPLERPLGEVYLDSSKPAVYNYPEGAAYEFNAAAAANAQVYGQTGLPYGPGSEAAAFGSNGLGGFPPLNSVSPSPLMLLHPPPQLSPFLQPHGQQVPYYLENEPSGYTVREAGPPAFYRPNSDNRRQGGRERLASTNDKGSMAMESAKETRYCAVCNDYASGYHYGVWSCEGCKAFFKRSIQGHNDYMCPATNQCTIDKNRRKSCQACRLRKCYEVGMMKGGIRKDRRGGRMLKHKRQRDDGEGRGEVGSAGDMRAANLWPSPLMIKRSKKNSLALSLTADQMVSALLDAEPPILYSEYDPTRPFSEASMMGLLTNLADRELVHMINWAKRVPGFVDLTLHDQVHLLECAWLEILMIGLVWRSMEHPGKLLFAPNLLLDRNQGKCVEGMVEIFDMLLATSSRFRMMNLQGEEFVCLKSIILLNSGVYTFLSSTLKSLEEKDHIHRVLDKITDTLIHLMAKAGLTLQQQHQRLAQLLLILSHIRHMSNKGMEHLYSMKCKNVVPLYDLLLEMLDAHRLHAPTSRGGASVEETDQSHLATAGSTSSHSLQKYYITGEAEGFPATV
Sequence of Peroxisome proliferator-activated receptor gamma (Homo sapiens) (P37231 whole entry, looked up): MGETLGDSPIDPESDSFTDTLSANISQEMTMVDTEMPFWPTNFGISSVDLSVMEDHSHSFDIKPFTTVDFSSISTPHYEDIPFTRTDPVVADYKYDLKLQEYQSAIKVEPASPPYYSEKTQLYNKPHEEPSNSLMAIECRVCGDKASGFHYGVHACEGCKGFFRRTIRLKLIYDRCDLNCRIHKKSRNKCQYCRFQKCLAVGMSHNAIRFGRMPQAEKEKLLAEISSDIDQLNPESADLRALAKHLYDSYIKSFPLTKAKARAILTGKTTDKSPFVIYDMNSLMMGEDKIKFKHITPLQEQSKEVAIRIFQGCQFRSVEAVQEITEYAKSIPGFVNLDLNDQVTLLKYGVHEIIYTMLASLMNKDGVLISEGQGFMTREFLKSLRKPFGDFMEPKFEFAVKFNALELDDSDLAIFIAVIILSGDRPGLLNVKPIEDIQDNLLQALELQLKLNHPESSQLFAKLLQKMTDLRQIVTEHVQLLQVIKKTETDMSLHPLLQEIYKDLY

COc1ccc(C=O)cc1OC
inactive: all assays above
